The sample as a whole holds a higher share of hits than the screen did.
DT40 TDP1 CPT = DT40-hTDP1 cell growth loss with CPT. Potency, µM (titrated, usually from 46.2 µM), for inactives: at the highest dose activity change, negative = growth inhibition, hits mostly inhibitors. 12% of 420,000 active. chicken DT40 Tdp1-/-;hTDP1 cells + 20 nM CPT, ATP luminescence, 48 h; also: potency is read from the fitted curve at half-maximal effect; nearly all actives have a fitted effect of over 55% in size
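Chicken DT40 Tdp1-/- cells stably complemented with human TDP1 were seeded at 400 cells/well in medium containing 20 nM camptothecin, exposed to pin-transferred compounds, and grown at 37 °C for at least 48 hr. Viability was read as ATP luminescence.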
HT1080 IDH1KD tx = kills HT-1080 cells with IDH1 knockdown; 2% of 360,000 active; Potency, µM (top dose mostly 46.1 µM), without a hit: at the top dose activity, negative = toxicity, most hits filed as cytotoxic; HT-1080 IDH1 knockdown viability, ATP luminescence, 48 h;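 also: potency is read from the fitted curve at half-maximal effect; 0% = DMSO wells and -100% = cell-free medium wells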
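CellTiter-Glo luminescence after 48 h compound exposure at 37 degrees C of IDH1-knockdown HT-1080 cells in 5% FBS RPMI. %Activity scaled between DMSO wells and cell-free media wells, with curves fitted and assigned curve classes.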
12-LOX inh = inhibitors of human 12S-lipoxygenase ALOX12 | P18054 | purified 12hLO, xylenol orange hydroperoxide absorbance | Potency, µM (top dose mostly 108 µM), for inactives: at the top dose activity change, negative = inhibition, usual class: inhibitors | 1.1% of 580,000 active; also: potency is read from the fitted curve at half-maximal effect
Target sequence (P18054 whole entry, looked up): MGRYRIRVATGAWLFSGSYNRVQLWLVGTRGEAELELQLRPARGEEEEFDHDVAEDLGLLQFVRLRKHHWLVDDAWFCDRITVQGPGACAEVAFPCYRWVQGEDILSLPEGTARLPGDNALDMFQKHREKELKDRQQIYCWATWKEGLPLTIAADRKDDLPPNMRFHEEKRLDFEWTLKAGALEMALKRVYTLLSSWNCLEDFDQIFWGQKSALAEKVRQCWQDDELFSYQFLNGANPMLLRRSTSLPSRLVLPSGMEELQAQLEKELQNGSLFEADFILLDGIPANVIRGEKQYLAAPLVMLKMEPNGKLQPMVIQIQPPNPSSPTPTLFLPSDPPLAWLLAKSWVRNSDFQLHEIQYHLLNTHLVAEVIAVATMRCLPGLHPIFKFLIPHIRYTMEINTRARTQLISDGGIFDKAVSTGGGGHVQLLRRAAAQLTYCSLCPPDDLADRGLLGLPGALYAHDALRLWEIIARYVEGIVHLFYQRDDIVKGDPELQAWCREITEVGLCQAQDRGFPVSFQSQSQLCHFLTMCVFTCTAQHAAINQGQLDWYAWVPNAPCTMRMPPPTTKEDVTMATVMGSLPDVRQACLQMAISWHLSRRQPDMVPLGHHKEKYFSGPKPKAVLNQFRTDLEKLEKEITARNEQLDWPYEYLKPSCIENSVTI
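Purified human 12hLO (150 nM final) in 25 mM Hepes, 0.01% Triton X-100, pH 7.0 was preincubated 15 min at room temperature with compound. Then 40 uM arachidonic acid was added, 30 min. Hydroperoxide was read by Fe-XO absorbance ratio 573/405 nm.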
IL-1B inflam inh = inhibitors of inflammasome signaling (IL-1 beta secretion) | THP-1 LPS/ATP IL-1B secretion, AlphaLISA, 16 h; active compounds read low | activity change, % at 57.5 µM | 4.7% of 360,000 active | AID 743279; in the data active = activity change below about -50%; inconclusive = mostly about -30% to -49%
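Secreted IL-1B measured by AlphaLISA bead assay after 16 h compound exposure of THP-1 cells; compounds (final up to 57.5 uM) added 1 h before LPS (250 ng/mL) and ATP (1.25 mM) stimulation; lower signal means less secretion.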
TDP1 cell noCPT = qHTS for Inhibitors of human tyrosyl-DNA phosphodiesterase 1 (TDP1): qHTS in cells in absence of CPT. DT40 Tdp1-/- hTDP1 cells, no CPT, ATP luminescence, 48 h. Potency, µM (titrated, usually from 46.2 µM), for inactives: at the top dose activity change, negative = growth inhibition, most hits filed as inhibitors. 15% of 420,000 active; also: potency is read from the fitted curve at half-maximal effect; nearly all actives have a fitted effect of over 55% in size
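Growth of hTDP1-complemented DT40 Tdp1-knockout cells is measured by ATP luminescence after at least 48 hr compound exposure at 37 °C, with DMSO substituting for the 20 nM CPT used in the parallel screen.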
HT1080NT lethal = kills 2HG-producing HT-1080-NT fibrosarcoma cells | AID 686970 | 1.6% of 360,000 active | HT-1080-NT fibrosarcoma viability, CellTiter-Glo ATP luminescence, 48 h | Potency, µM (titrated, usually from 46.1 µM), without a hit: top-dose activity, negative = less viability, most hits filed as cytotoxic;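 also: NT is the 2HG producing partner of a matched IDH1 knockdown line; potency is read from the fitted curve at half-maximal effect; 0% = DMSO-treated cells and -100% = media-only wells without cells; nearly all actives have a fitted effect of over 55% in size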
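HT-1080-NT fibrosarcoma cells (2HG-overproducing), 750 cells/well in RPMI with 5% FBS, dosed after 2 h and incubated 48 h at 37C. CellTiter-Glo luminescence normalized to DMSO and no-cell wells; concentration-response curves fitted and classed.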
Active calls of the source: *; u = inconclusive; x = no result given; [ ] = another dose, or the depositor's remark. Unless noted, calls follow the shape of the dose curve; as a rule, active = well fitted curve in the direction sought with a large enough effect; inconclusive = small, poorly fitted or top-dose-only effect, or another doubt; inactive = no such curve, though single readings can be large; an effect the other way counts as inactive or inconclusive. Unless noted, % is scaled to controls: 0 for no effect and ±100 for the full control effect.

SMILES	DT40 TDP1 CPT	HT1080 IDH1KD tx	12-LOX inh	IL-1B inflam inh	TDP1 cell noCPT	HT1080NT lethal
CC(=O)N1c2ccc(S(=O)(=O)NCCC(=O)Nc3ccc(OC(F)(F)F)cc3)cc2CC1C (stereo unspecified)	18µM*	0%	2%	21	u	1%
C=CCNC(=S)N/N=C/c1ccc(N(CC)Cc2ccccc2)cc1	21µM*	u	50µM*	-6	18µM*	-15%
COc1ccc(OCCn2c(C(C)Oc3ccccc3)nc3ccccc32)cc1 (stereo unspecified)	u	x	-22%	x	u	x
CCC[N+](C)(C)c1ccc(/C=C/c2ccncc2)cc1	0.35µM*	x	x	x	0.35µM*	x
CCOC(=O)C1CCCN(C(=O)c2cccc(S(=O)(=O)N(Cc3ccccc3)c3ccccc3OC)c2)C1 (stereo unspecified)	23µM*	4%	10%	-15	16µM*	-6%
COc1ccc(C(C)(NC(C)=O)c2nc(/C=C/c3ccccc3)cs2)cc1 (stereo unspecified)	u	-26%	u	-1	u	u
CCOC(=O)c1c(NC(=O)c2ccc(OC)cc2)sc2c1CCCCC2	-18%	x	-25%	x	-28%	x
COc1ccc(OC2C(=O)N(c3ccc(C)c(C)c3)C2c2ccc(OC)c(OC)c2)cc1 (stereo unspecified)	u	-11%	-1%	-7	15µM*	0%
CN(CC12CC3CC(CC(C3)C1)C2)C(=O)C1CCN(C(=O)c2ccc(C(F)(F)F)cc2)CC1	x	x	-13%	x	x	x
C/C(Cn1nnc([N+](=O)[O-])n1)=N\NC(=O)c1ccc(O)cc1	15µM*	-9%	11%	41	13µM*	u
Cc1ccc(S(=O)(=O)CC(=O)N2CCN(c3cccc(C(F)(F)F)c3)CC2)cc1	16µM*	5%	-28%	-1	21µM*	-3%
O=C(N1CCOCC1)C1(S(=O)(=O)c2ccccc2)CC=CC1	-19%	7%	1%	12	-10%	9%
O=C(CNC(c1ccccc1)(c1ccccc1)c1ccccc1)c1c[nH]c2ccccc12	x	x	-6%	x	x	x
COc1ccccc1OCCC(=O)NNC(=O)c1ccccc1F	7%	2%	-8%	20	0%	2%[9.24 µM]
CN1CCN(C2Cc3ccc(F)cc3Sc3cc(F)c(Cl)cc32)CC1 (stereo unspecified)	18µM*	u	u	-97*	10µM*	26µM*
Cc1ccccc1NS(=O)(=O)c1ccc(C(=O)N2CCCC(C(F)(F)F)C2)cc1 (stereo unspecified)	u	-8%	-9%	-2	12µM*	-2%
COC(=O)CS(=O)(=O)c1nc2ccccc2nc1N1CCCCC1	21µM*	x	0%	x	13µM*	x
O=C1C(Cl)=C(NCCCN2CCOCC2)C(=O)c2ccccc21	18µM*	u	u	-96*	13µM*	-18%
O=C(Nc1ccc(F)cc1F)C1CCN(c2ncnc3c2sc2cccc(F)c23)CC1	6.5µM*	-3%	16%	27	16µM*	0%
COc1ccc(C(=O)NC(C)c2cccnc2)cc1S(=O)(=O)N(C)Cc1ccccc1 (stereo unspecified)	-18%	0%	-2%	-5	u	3%
CCCc1cnc(N2CCN(C(=O)c3ccc(OC)cc3)CC2)nc1	u	-1%	x	31	u	-24%
Cc1cc(SCC(=O)c2cc(C)n(C)c2C)nc2ccccc12	9%	0%	-18%	44	-7%	-2%
C/C(=N\NC(=O)c1c(Br)c(C)nn1C)c1cccc(NC(=O)c2ccccc2C)c1	u	16%	12%	-8	u	24%
CCN(CC)C(=O)CSc1nc2sc3c(c2c(=O)n1CCOC)CCC3	10%	2%	2%	6	-25%	10%
CC(=O)NC(c1cccc(F)c1)c1nc(-c2cnn(C)c2)cs1 (stereo unspecified)	u	19%	3%	42	23µM*	u
COc1cccc(OCc2cc(C(=O)NCCc3cccc(C)n3)no2)c1	-7%	-17%	-13%	9	-25%	-1%
